Assay outcomes: PubChem BioAssay, National Center for Advancing Translational Sciences (NCATS)
Only some compounds are listed: those with a hit (about 3.9% of all), similar ones and a draw of the others.
p53null 32C tox – selectivity test: cytotoxicity in p53 null cells, permissive temperature | H1299-neo p53 null cells, ATP luminescence, 24 h, 32C | Potency, µM (titrated, usually from 46.1 µM), for the others: at the top dose activity change, negative = cytotoxicity, most hits filed as cytotoxic | 0.62% of 55,000 active | AID 903;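 note: potency is the fitted concentration of half-maximal effect; 0% = DMSO only and -100% = full killing by 100 µM tamoxifen; nearly all actives have a fitted effect of over 55% in size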
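Cells lacking p53 (H1299-neo) are plated at 600 per well and allowed to settle overnight at 37C. Test compounds (up to 46 uM) are added and held 24 hours at 32C, then ATP is quantified by luminescence.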
NTMT1 inh – inhibitors of human N-terminal methyltransferase NTMT1; Q9BV86; NTMT1 MTase-Glo SAH luminescence, purified enzyme; Potency, µM (doses to about 114 µM), inactives show top-dose activity change, negative = inhibition, usual class: inhibitors; 2.5% of 59,000 active; AID 1645870;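 note: potency is the fitted concentration of half-maximal effect; plate controls were DMSO vehicle for no effect and no enzyme for full effect; nearly all actives have a fitted effect of over 65% in size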
GALC G270D act – enhancers of human galactocerebrosidase G270D mutant activity in cells; P54803; 0.1% of 45,000 active; 145M-Twi-hGALC-G270D cells (Twitcher mouse brain line with human GALC G270D), HMU-beta-Gal fluorescence, 48 h; Potency, µM (series often up to 57.5 µM), hits mostly activators; note: potency is the fitted concentration of half-maximal effect; 0% is about no effect; nearly all actives have a fitted effect of over 65% in size
Target sequence (P54803 whole entry G286D): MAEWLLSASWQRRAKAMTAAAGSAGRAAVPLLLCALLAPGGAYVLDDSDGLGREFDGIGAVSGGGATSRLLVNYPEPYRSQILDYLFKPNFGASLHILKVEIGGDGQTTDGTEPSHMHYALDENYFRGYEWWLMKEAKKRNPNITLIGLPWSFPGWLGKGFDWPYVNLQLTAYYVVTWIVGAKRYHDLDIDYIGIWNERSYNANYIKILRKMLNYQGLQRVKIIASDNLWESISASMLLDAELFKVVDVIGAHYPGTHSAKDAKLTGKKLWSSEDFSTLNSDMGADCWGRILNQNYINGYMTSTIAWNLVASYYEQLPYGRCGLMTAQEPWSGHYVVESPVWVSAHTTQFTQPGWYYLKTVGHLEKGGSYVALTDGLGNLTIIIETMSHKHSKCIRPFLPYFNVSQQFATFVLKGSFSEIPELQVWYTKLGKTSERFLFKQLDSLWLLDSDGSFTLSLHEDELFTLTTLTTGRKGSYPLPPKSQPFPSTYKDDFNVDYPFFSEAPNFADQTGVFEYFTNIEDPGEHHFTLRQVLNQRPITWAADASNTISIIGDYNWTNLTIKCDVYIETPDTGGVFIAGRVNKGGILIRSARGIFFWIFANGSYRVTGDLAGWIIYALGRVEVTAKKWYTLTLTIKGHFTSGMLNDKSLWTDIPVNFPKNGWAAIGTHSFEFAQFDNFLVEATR
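Live 145M-Twi cells (Twitcher mouse brain-derived, GALC-null) stably expressing human GALC-G270D, with a wild-type GALC line, were compound-treated. Residual GALC activity was then read as fluorescence from 0.1 mM final HMU-β-gal at pH 5.2; higher signal means activation.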
p53null 39C tox – selectivity test: cytotoxicity in p53 null cells, nonpermissive temperature | H1299 p53-null (neo) cells, 39C, ATPlite viability, 24 h | Potency, µM (doses to about 46.1 µM), without a hit: at the highest dose activity, negative = cell killing, usual class: cytotoxic | 0.97% of 55,000 active;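 note: potency is the fitted concentration of half-maximal effect; 0% = DMSO only and -100% = full killing by 100 µM tamoxifen; nearly all actives have a fitted effect of over 50% in size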
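Concentration-response (up to 46 uM) was run for 24 h at the nonpermissive 39C on H1299-p53A138V or H1299-neo cells. ATP content was measured with ATPlite luminescence. AC50 values were Hill-modeled after normalizing between DMSO and 100 uM tamoxifen killing.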
FH mod – Identification of activators of human fumarate hydratase by quantitative high-throughput screening; Fumarate hydratase, mitochondrial (Homo sapiens), P07954; FH coupled MDH/diaphorase resazurin fluorescence, 15 min; Potency, µM (doses to about 79.9 µM), for the others: at the highest dose activity change, negative = inhibition, usual class: inhibitors; 0.22% of 54,000 active; note: potency is the fitted concentration of half-maximal effect; % is set by controls: 0 for no effect and ±100 for the full control effect; the screen sought activators but most active calls are inhibition curves; nearly all actives have a fitted effect of over 45% in size
DRV1 agonist – agonists of human resolvin D1 receptor DRV1 (GPR32); 2.5% of 48,000 active; O75388; AID 1346428; CHO-K1 GPR32 beta-arrestin PathHunter luminescence, 90 min; zero percent set by DMSO-only wells; activation, % at 76.9 µM;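 active = activation of at least 60% and not above a set upper limit, about 1 call in 100 departs from these limits; inconclusive = activation of 40% to 60%, or above that upper limit; inactive = activation under 40%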; note: 0% is about no effect
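GPR32 activation in stably transfected CHO-K1 cells, detected as beta-arrestin recruitment by enzyme-fragment complementation. Compound exposure: 90 min, 37 °C.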
* marks the source's active call; other numbers are inactive results; i = inactive; ? = inconclusive; · = not tested or not shown; ! = repeats disagree; [ ] = dose if it differs, or a comment. Unless noted, calls come from the whole dose curve; as a rule, active = well fitted curve in the direction sought with a large enough effect; inconclusive = small, poorly fitted or top-dose-only effect, or another doubt; inactive = no such curve, though single readings can be large; an effect the other way counts as inactive or inconclusive.

SMILES	p53null 32C tox	NTMT1 inh	GALC G270D act	p53null 39C tox	FH mod	DRV1 agonist
CCOc1ccc(S(=O)(=O)Nc2ccc3oc(C)c(C(=O)OC(C)C)c3c2)cc1	84%	7%	i	2%	?	87*
O=C(/C=C/Nc1ccc(F)cc1F)c1cccs1	10µM*	·	·	·	·	·
COc1cc2cc(CNc3ccccc3)c(=O)n(CC(=O)Nc3cc(C)cc(C)c3)c2cc1OC	-1%	-25%	40µM*	29%	-18%	-6
COc1ccc(Nc2oc(-c3ccc(COc4ccc(OC)cc4)o3)nc2C#N)cc1	-12%	6%	i	-7%	3%	71*
Cc1ccccc1C(=O)N1CCc2cc(-c3nc(NC(=O)Cc4ccc5ccccc5c4)sc3C)ccc21	·	12%	·	·	·	·
CO[C@@]1(NC(=O)C(C(=O)O)c2ccc(O)cc2)C(=O)N2C(C(=O)O)=C(CSc3nnnn3C)CO[C@@H]21 (stereo partly drawn)	·	?	i	·	0%[53.3 µM]	63*
Cc1ccc(OCCn2c(CCNC(=O)C(C)(C)C)nc3ccccc32)cc1	·	-2%[57.5 µM]	·	·	·	·
CC(C)(C)OC(=O)N1CCc2nc(N3CCN(c4ncccn4)CC3)ncc2C1	-4%	4%	i	-9%	1%	62*
CCCN(CCC)CCCNC(=O)c1cnn(-c2ccc(F)cc2)c1-n1cccc1	5%	-8%	i	-14%	-2%	8
CCSC1=N/C(=C\c2ccc3c(c2)OCO3)C(=O)S1	6%	·	·	14%	·	·
C=CCc1ccc(O[C@@H]2O[C@H](CO)[C@@H](O)[C@H](O)[C@H]2O)c(OC)c1	·	11%[29.8 µM]	·	·	0%[53.3 µM]	·
C[C@@H]1O[C@@H](O[C@H]2[C@H](O)[C@@H](O[C@@H]3O[C@H](CO)[C@@H](O)[C@H](O[C@@H]4O[C@H](CO)[C@@H](O)[C@H](O)[C@H]4O)[C@H]3O)[C@H](O[C@H]3CC[C@@]4(C)C(=CC[C@@H]5C4CC[C@@]4(C)C5C[C@@H]5OC6(CC[C@@](C)(CO[C@@H]7O[C@H](CO)[C@@H](O)[C@H](O)[C@H]7O)O6)[C@@H](C)[C@@H]54)C3)O[C@@H]2CO)[C@H](O)[C@H](O)[C@H]1O (stereo partly drawn)	·	7%[6.45 µM]	·	·	3%[13.5 µM]	·
COc1cc(OC)cc(-c2ccc3ncc4ccc(=O)n(-c5ccc(N6CCNCC6)c(C(F)(F)F)c5)c4c3c2)c1	·	43µM*	·	·	-20%[53.3 µM]	·
COc1cc(/C=C/C(=O)OCC2OC(OC3(CO)OC(CO)C(O)C3O)C(O)C(O)C2O)ccc1O (stereo not drawn)	·	-6%[29.8 µM]	·	·	5%[53.3 µM]	·
COc1cc(C(CC(=O)Nc2ccc(C)c(F)c2)N2Cc3ccccc3C2=O)cc(OC)c1OC (stereo not drawn)	1%	5%	i	12%	3%	-6
O=c1c2cc3c(cc2nc2sc(Nc4ccccc4)nn12)OCO3	10µM*	?	i	6.3µM*	-9%	-4
O=C1NC(=O)/C(=C/c2ccc3c(c2)OCO3)S1	·	3%	·	·	32µM*	·
CCOc1ccccc1NC(=O)c1c(NC(=O)c2ccccc2)sc2c1CCCC2	6%	12%	i	18%	-15%	66*
CN1CCN(C(=O)CN[C@@H]2C[C@H]2c2ccc(OCc3ccccc3)cc2)CC1	·	-3%[57.5 µM]	·	·	4%	·
CN1C[C@H]2c3ccccc3Oc3ccc(Cl)cc3[C@@H]2C1	·	-28%[57.5 µM]	i	·	0%[53.3 µM]	92*
Nc1nc2ccc(O)cc2s1	12%	·	·	10%	·	·
CCOC(=O)c1ccccc1NC(=O)CSc1ncc(CO)n1Cc1ccc(C)cc1	-4%	·	·	8%	·	74*
Cc1ccc2cc(-c3c(C)ccc(C(=O)c4c(-c5ccccc5)n(C)n(-c5ccccc5)c4=O)c3N)ccc2n1	·	?	·	·	-10%	·
N[C@@H](CCC(=O)O)C(=O)N[C@@H](Cc1c[nH]c2ccccc12)C(=O)O	·	8%	·	·	·	·
CNc1oc(-c2ccc(Cl)c(Cl)c2)nc1C#N	·	1%	·	·	·	·
SMILES	p53null 32C tox	NTMT1 inh	GALC G270D act	p53null 39C tox	FH mod	DRV1 agonist
COc1ccc(NC(=O)CCc2c(C)nn(-c3ccc(N4CCCCC4)nn3)c2C)cc1Cl	10µM*	·	·	?	·	-10
CC(C)(C)OC(=O)N[C@@H](Cc1ccc(O[S+](=O)([O-])c2cccc3cnccc23)cc1)C(=O)N1CCN(Cc2ccccc2)CC1	·	-6%	·	·	·	·
Cc1cccc(N2CCN(C(=O)CCCCn3c(=O)[nH]c4ccsc4c3=O)CC2)c1C	18%	-1%	i	7%	-14%	62*
c1nc(NCc2ccc3c(c2)OCO3)c2cc(-c3ccoc3)ccc2n1	·	1%	·	·	·	·
CCN(c1cc(C)cc(C)c1)S(=O)(=O)c1nnc(NC(=O)c2cccs2)s1	8%	11%	i	-3%	-11%	34
COc1cccc(C(=O)Nc2nnc(C(C)C)s2)c1	-19%	·	·	-5%	·	·
CC1(C)CC[C@]2(C(=O)O[C@@H]3O[C@H](CO[C@@H]4O[C@H](CO)[C@@H](O)[C@H](O)[C@H]4O[C@@H]4O[C@H](CO)[C@@H](O)[C@H](O)[C@H]4O)[C@@H](O)[C@H](O[C@@H]4O[C@H](CO)[C@@H](O)[C@H](O)[C@H]4O)[C@H]3O)CC[C@]3(C)C(=CCC4[C@@]5(C)CC[C@@H](O)[C@@](C)(C(=O)O[C@@H]6O[C@H](CO)[C@@H](O)[C@H](O)[C@H]6O)C5CC[C@]43C)[C@@H]2C1 (stereo partly drawn)	·	4%[6.45 µM]	·	·	1%[13.5 µM]	·
COc1ccc(-c2noc(N3CCN(c4ccc(C)cc4)C(C)C3)n2)cc1OC (stereo not drawn)	3%	-16%	i	-17%	-8%	61*
C=C(C(=O)O)C1CCC(C)C2CCC(=O)OC2(C)C1 (stereo not drawn)	·	-1%[57.5 µM]	·	·	3%	·
CC12CCC3C1C(c1c(cc(O)c(C(=O)c4ccccc4)c1O)O2)C3(C)C (stereo not drawn)	·	?	·	·	-24%[53.3 µM]	·
[2H]C([2H])([2H])C(O)([C@@H](C)/C=C/[C@@H](C)[C@H]1CC[C@H]2/C(=C/C=C3C[C@@H](O)C[C@H](O)C3)CCC[C@]12C)C([2H])([2H])[2H]	·	7%	·	·	·	·
COc1cc(NC(=O)CN(C)S(=O)(=O)c2ccc3[nH]c4c(c3c2)CCCC4)cc(OC)c1OC	2%	-10%	i	-14%	-21%	105*
c1cncc(-c2ccc(CNc3nc(N4CCOCC4)nc4ccccc34)cc2)c1	·	-12%[57.5 µM]	·	·	·	·
CC[C@@H](C)Nc1cc(C(=O)NC2CC3CCC(C2)N3c2ccc(C(=O)C3CC3)cn2)c(C)cc1C(N)=O (stereo partly drawn)	·	-1%[57.5 µM]	·	·	-10%	·
